ChEMBL document CHEMBL3433997, “St. Jude Leishmania screening dataset” (2016)

What was measured:
Assay type in all cases: functional
[1] = target: Solute carrier family 2, facilitated glucose transporter member 1 (Homo sapiens) (UniProt P11166); test: ST_JUDE_LEISH: Cytotoxicity at 2uM final concentration against transgenic Leishmania Mexicana promastigotes LmGLUT1 that are glucose transport deficient and complemented with the human glucose transporter GLUT1. Activity is measured by DNA content using SYBR green in vitro
[2] = target: Hexose transporter 1 (Plasmodium falciparum) (UniProt O97467); test: ST_JUDE_LEISH: Cytotoxicity at 2uM final concentration against transgenic Leishmania Mexicana promastigotes LmPfHT that are glucose transport deficient and complemented with the Plasmodium falciparum hexose transporter. Activity is measured by DNA content using SYBR green in vitro
[3] = target: Glucose transporter (Leishmania mexicana) (UniProt O61059); test: ST_JUDE_LEISH: Cytotoxicity at 2uM final concentration against transgenic Leishmania Mexicana promastigotes LmGT2 that are glucose transport deficient and complemented with the L. Mexicana glucose transporter 2. Activity is measured by DNA content using SYBR green in vitro

Solute carrier family 2, facilitated glucose transporter member 1 (Homo sapiens), sequence (P11166 whole entry): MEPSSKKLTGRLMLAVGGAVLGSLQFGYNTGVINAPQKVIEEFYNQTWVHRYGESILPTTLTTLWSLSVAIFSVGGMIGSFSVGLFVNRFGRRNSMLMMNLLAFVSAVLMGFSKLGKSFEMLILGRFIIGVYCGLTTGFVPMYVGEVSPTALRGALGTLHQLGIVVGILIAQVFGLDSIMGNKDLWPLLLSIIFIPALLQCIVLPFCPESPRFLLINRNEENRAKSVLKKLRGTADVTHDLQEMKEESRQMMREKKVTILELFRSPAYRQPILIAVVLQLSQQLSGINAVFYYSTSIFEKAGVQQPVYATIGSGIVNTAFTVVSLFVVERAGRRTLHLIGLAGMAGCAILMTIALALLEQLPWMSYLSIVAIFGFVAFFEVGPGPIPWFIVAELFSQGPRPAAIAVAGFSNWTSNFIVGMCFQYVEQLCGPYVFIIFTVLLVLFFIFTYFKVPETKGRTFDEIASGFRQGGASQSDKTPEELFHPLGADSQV

SMILES	inhibition [1] [%]	inhibition [2] [%]	inhibition [3] [%]
Cc1cc(N[C@@H](Cc2ccccc2)C(=O)Nc2ccccc2)nc(NCCc2ccc(F)cc2)n1	3.66	3.68	1.86
COc1cc2nc(NCC3CCN(C(=O)c4ccc(-c5ccc(C(=O)N(C)C)cc5C)cc4)CC3)nc(N)c2cc1OC	10.9	9.71	7.15
Cc1nc(N)nc(N)c1-c1ccc(Cl)cc1	3.05	2.21	2.37
CCCN1CCC(c2c[nH]c3ccc(NC(=O)Nc4cccc(Cl)c4Cl)cc23)CC1	3.84	2.45	4.47
Cc1sc2ncnc(Sc3nc4ccccc4[nH]3)c2c1C	5.47	8.07	3.58
Cc1cnc(CN(Cc2ccc(-c3ccc(CNCCc4ccc(S(C)(=O)=O)cc4)cn3)cc2)C(=O)c2ccc([N+](=O)[O-])c(C)c2)cn1	1.89	3.15	1.98
O=C(/C=C/c1ccc(Cl)c(Cl)c1)NCCCCCN1CCC(c2c[nH]c3ccc(O)cc23)CC1	2.16	1.31	1.25
COc1ccc(-n2cc(C(=O)c3cc(Br)ccc3O)cc(C#N)c2=O)cc1Cl	3.4	1.9	0.95
Cc1cc(N2CCCC2)nc(Nc2ccc(NC(=O)C3CCCC3)cc2)n1	-0.76	1.16	0.83
O=C(/C=C/c1ccc(Cl)c(Cl)c1)N1CCC(CN2CCC(c3c[nH]c4ccncc34)CC2)CC1	4.66	5.47	5.44
Nc1nccc2ccc(Oc3ccncc3)cc12	2.47	3.29	4.2
Cc1c(C(=O)C2CC2CN2CCC(N3CCCCC3)CC2)sc2ccccc12 (stereo not given)	2.43	-0.31	2.09
COc1ccc(CC2(c3ccc(F)cc3)N=C(N)N(CCCc3ccc4c(c3)OCO4)C2=O)cc1 (stereo not given)	4	5.58	5.39
C[C@@H](NC(=O)c1nn(-c2ccc(Cl)cc2)c(=O)c2ccccc12)C(C)(C)C	1.61	1.12	0.85
CNCCNCc1cccc(-c2ccc(-c3nc4cccc(C)c4[nH]3)cc2)c1	-1.62	-3.38	0.95
CCOC(=O)CCCOc1cc(Cc2cnc(N)nc2N)cc(OC)c1OC	6.94	5.94	7.18
Cc1cc(=NN=Cc2cccc(F)c2)c2cc(F)ccc2[nH]1	8.18	9.63	4.81
Cc1ccc(C)c(CN2CCC(CNC(=O)c3cc4ccc5cccnc5c4[nH]3)CC2)c1	0.51	-0.66	-0.23
CCCCCc1cnc2nc(N)nc(N)c2c1C	13.6	13.5	12.4
COc1cccc2cc(C(=O)N[C@@H](CC(C)C)C(=O)NC3CC[C@@H](C)N(C(=O)Nc4ccncc4)CC3=O)oc12 (stereo not given in full)	9.49	4.38	3.24
